# Compound activity from PubChem BioAssay.
# CHX counter = Cycloheximide Counterscreen for Small Molecule Inhibitors of Shiga Toxin; cell reporter, cycloheximide protein synthesis inhibition counterscreen; max response, %; actives 12% (n = 300,000); AID 2314, 2010; in the data active = max response mostly above about 13%, no sharp cut-off; inactive = mostly below about 14%; note: read at 38.3 µM for the half of the compounds with a filed dose; 0% is about no effect
# NS1 inh = qHTS Assay for Inhibitors of Influenza NS1 Protein Function. AID 2326, 2010. Potency, µM (series often up to 46.1 µM), inactives show at the highest dose activity, positive = more growth. actives 0.4% (n = 270,000); note: potency is the fitted concentration of half-maximal effect; actives are rising curves; nearly all actives have a fitted effect of over 50% in size
#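 S. cerevisiae expressing influenza A NS1, grown in glucose, washed, then diluted 1:100 into pH 6.0 -URA galactose medium with 23 nl compound. Growth recovery read as OD600; NS1-free strain serves as control.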
# Shiga inhibitor = A qHTS for Small Molecule Inhibitors of Shiga Toxin. Vero cells, Shiga toxin protein synthesis inhibition reporter. inhibition, % at 38.7 µM. actives 9.2% (n = 290,000). AID 2315, 2010; in the data active = inhibition mostly above about 28%, no sharp cut-off; inactive = mostly below about 43%; note: 0% is about no effect
# Pf growth 96h = Primary qHTS for delayed death inhibitors of the malarial parasite plastid, 96 hour incubation; P. falciparum luciferase reporter growth, 96 h; Potency, µM (series often up to 28.7 µM), for the others: at the top dose activity change, negative = inhibition, most hits filed as inhibitors; actives 6.9% (n = 320,000); active = well fitted inhibition curve with a large enough effect; inconclusive = small, poorly fitted or top-dose-only effect, or another doubt; inactive = no such curve, though single readings can be large or run the other way; note: potency is the fitted concentration of half-maximal effect; % is set by controls: 0 for no effect and ±100 for the full control effect
#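 Erythrocytes infected with luciferase-expressing P. falciparum were dispensed at 2% hematocrit and 0.05% parasitemia (final), then incubated with compounds 96 hours at 37 C in 5% CO2. Luminescence after detection reagent addition reported growth.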
# SARS PLpro yeast = qHTS of Yeast-based Assay for SARS-CoV PLP | S. cerevisiae expressing SARS-CoV PLpro, growth rescue | Potency, µM (top dose mostly 32.9 µM), for inactives: at the top dose activity, positive = growth rescue, usual class: activators | actives 0.19% (n = 330,000); note: potency is the fitted concentration of half-maximal effect; 0% is about no effect; nearly all actives have a fitted effect of over 55% in size
# Pf growth 48h = Primary qHTS for delayed death inhibitors of the malarial parasite plastid, 48 hour incubation; P. falciparum luciferase growth in erythrocytes, 48 h; Potency, µM (series often up to 28.7 µM), inactives show top-dose activity change, negative = inhibition, actives largely listed as inhibitors; actives 5.9% (n = 310,000); AID 504832, 2011; active = well fitted inhibition curve with a large enough effect; inconclusive = small, poorly fitted or top-dose-only effect, or another doubt; inactive = no such curve, though single readings can be large or run the other way; note: potency is the fitted concentration of half-maximal effect; % is set by controls: 0 for no effect and ±100 for the full control effect
#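 In quantitative HTS format, infected erythrocytes bearing luciferase-reporter parasites were treated for a single generation at 37 C. Luminescence after adding detection reagent served as the growth measure.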
# * marks the source's active call; other numbers are inactive results; u = inconclusive; x = no result given; + = active, no number; [ ] = remark or other dose. Hits are enriched below; roughly 21% of the tested compounds scored in any of these assays. Unless noted, calls come from the whole dose curve.
SMILES,CHX counter,NS1 inh,Shiga inhibitor,Pf growth 96h,SARS PLpro yeast,Pf growth 48h
CC(=O)c1cccc(NC(=O)c2ccc(NC(=O)CC3SC(N4CCCCC4)=NC3=O)cc2)c1 (stereo not drawn),-1,-12%,-4,u,5%,u
C=CCc1cccc(CNc2nc3ccccc3n2CCC)c1O,2,-43%,-30,x,0%,12µM*
CC(/C=N/NC(=O)c1ccccc1F)c1ccccc1 (stereo not drawn),30*,-2%,165*,9%,-1%,42%
Cc1cc(-c2ccco2)n(CC(=O)NCc2ccccc2)n1,-5,-4%,-8,-22%,-7%,x
CC(=O)C1=C(O)C(=O)N(c2ccccn2)C1c1ccc(C)cc1 (stereo not drawn),12,12%,15,0.37µM*,-1%,4%
O=C1CN(c2ccccc2)C(=S)N1c1ccccc1,-1,9%,-3,-20%,-3%,2%
OCc1ccc(-c2ccc(-c3ccc(CO)s3)o2)s1,53*,x,42*,x,x,x
O=C(Nc1ccccc1)OCCNC(=O)c1cccc(Br)c1,4,-9%,-3,-22%,-1%,-12%[0.00184 µM]
Cc1cccc(NS(=O)(=O)c2cccc3cccnc23)n1,-2,-3%,9,1.7µM*,6%,8%
O=c1[nH]nc(SCCS(=O)(=O)c2ccc(F)cc2)n1-c1ccccc1,12*,4%,-11,-23%,0%,u
O=C(O)c1cccc(N2C(=O)c3cccc(Oc4ccc(Cl)cc4)c3C2=O)c1,19*,22%,1,u,u,-4%
CCOC(=O)c1cc(-c2ccccc2)sc1N,37*,-98%,59*,-7%,14%,52%
NC(=O)c1ccsc1NC(=O)Cc1ccc([N+](=O)[O-])cc1,31*,x,32,46%,-1%,12%
Nc1ccccc1SCc1csc(-c2ccc(Cl)cc2)n1,44*,-18%,113*,52%,-8%,172%
Clc1ncnc2c1oc1ccccc12,37*,3%,+,u,-2%,127%
Cc1ccc(NC(=O)c2ccc(NC(=O)c3ccccc3)cc2)cc1C,46*,-72%,56*,1.2µM*,-5%,25%
COc1cc2c(cc1OC)C(c1ccc(C(F)(F)F)cc1)CC(=O)N2 (stereo not drawn),1,22%,-5,u,-1%,u
O=C(N=C1SC2CS(=O)(=O)CC2N1c1ccc(Br)cc1)C1CCCO1 (stereo not drawn),1,1%,-3,-23%,2%,-5%
O=C1C=C(N(CCO)Cc2ccccc2)c2ccccc2C1=O,-1,x,-13,0%,-13%,3.7µM*
Cc1cc(Br)cc2c(C(=O)NCC3CCCO3)cc(-c3ccccc3)nc12 (stereo not drawn),-1,-10%,-8,31%,1%,-3%
O=C1/C(=C/c2ccncc2)Oc2cc(OS(=O)(=O)c3ccccc3)ccc21,4,1%,23,u,0%,-25%
CCn1c(CNC(=O)c2ccccc2OC)nnc1SCC(=O)c1ccc(F)cc1,-3,-6%,5,49%,13%,-17%
O=C1CC(=O)N(c2ccc(Cl)cc2)C(=O)N1,-2,27%,x,61%,-6%,-2%
CCCCN(CC)CCCNC(=O)c1cc2c(=O)n(C)c3ccccc3c2n1C,0,-13%,-9,u,-3%,u
S=C(NCc1cccnc1)Nc1ccc2c(c1)OCO2,27*,-3%,41,0%,-3%,42%
O=C(NC1CCCCC1)c1cc(-c2cccs2)on1,50*,-5%,117*,u,17%,192%
